Data as given in PubChem BioAssay AID1159606 (Sanford-Burnham Center for Chemical Genomics, 2016).
The campaign covered roughly 360,000 compounds. About 7,300 (2%) were called active. This excerpt belongs to a sample that is enriched for actives. A number with no mark means an inactive call. Cut-off read from the data, not from the text of the source: active = inhibition above about 50%; inactive = the rest.

Assay: inhibitors of TWEAK-Fn14 signaling, primary screen, luciferase reporter cells, uHTS (AID 1159606)
Details: TWEAK-stimulated Fn14 reporter cells, luciferase luminescence, 8 h; at 10 µM; stronger effect = higher value
CC(=O)C1C(c2ccc(Cl)cc2)c2c(n[nH]c2C)CC1(C)O (stereo not given) gave an inhibition of -9.34%. Work on CN1OC[C@@H]2CN(S(=O)(=O)c3cccc4ccccc34)[C@H](c3ccc(N4CCCCC4)cc3)C[C@@H]21 yielded an inhibition of -7.73%. In the case of CCCCC[C@H](C)N1C[C@@H](COCc2ccccc2)Oc2cc(N3CC[C@@H](N(C)C)C3)ccc2S1(=O)=O, the inhibition is reported as -25%. With CCN(CCCNC(=O)c1ccc2c(c1)NC(=O)CN2C)c1cccc(C)c1 the inhibition was 82.5% (active). In the case of CC(CN1CCCCC1)OC(=O)c1ccccc1Cl (stereo not given), the inhibition is reported as 16.6%. COCOCCn1cc(CN2CCS(=O)(=O)N(Cc3ccc(-c4ccc(OC)cc4)cc3)C(CC(C)C)C2=O)nn1 (stereo not given) gave an inhibition of -6.75%. Work on Cc1ccc(N2CCN(c3ccc(C)cc3)C2c2ccccn2)cc1 yielded an inhibition of -16.7%. Compound CCC1(C)NC(=O)N(CC(=O)N2CCN(c3cccc(Cl)c3)CC2)C1=O (stereo not given) has an inhibition of 5.53%. Compound CC(C)(C)c1ccc(Cn2nnc3c(=O)[nH]c(C4CCCN(C(=O)c5ccco5)C4)nc32)cc1 (stereo not given) has an inhibition of 25.6%. Cc1csc(SCC(=O)Nc2ccc(C)c(S(=O)(=O)N(C)C)c2)n1 gave an inhibition of -4.8%. Compound Cc1ccc(-c2ccc(CN3C(C)C(=O)N(Cc4cn(CCC5OCCCO5)nn4)CCS3(=O)=O)cc2)cc1 (stereo not given) has an inhibition of 5.69%. In the case of OC[C@@H]1CN(Cc2ccc(-c3ccccc3)cc2)C[C@H](n2cnc3c(NC4CCCC4)ncnc32)O1, the inhibition is reported as 69.7% (active). O=C(NCc1ccc2c(c1)OCO2)c1cc([N+](=O)[O-])ccc1N1CCOCC1 showed an inhibition of 9.16%. Compound CC(Sc1nncn1C)C(=O)NCCC1=CCCCC1 (stereo not given) has an inhibition of -1.74%. CC(C)C(=O)N1CCC2(CC1)Oc1ccc(F)cc1C(=O)C21CC(c2ccccc2)=NO1 (stereo not given) gave an inhibition of -32.9%. CC1(C)CC(=O)C=C(c2ccc(COC(=O)c3cc(F)cc(F)c3)cc2)C1=O gave an inhibition of -6.91%. CC(=O)c1c(C)oc2ccc(NS(=O)(=O)c3ccccc3)cc12 showed an inhibition of 21.6%. Compound CC(C)C[C@H]1CNC(=O)C(=O)N1C[C@H]1CCCN1C[C@H](Cc1ccc(O)cc1)N1C[C@H](CC(C)C)N(CC2CCCCCC2)C(=O)C1=O has an inhibition of 1.64%. Work on Cn1c(=O)c2c(nc(Br)n2CCSc2nc3ccccc3o2)n(C)c1=O yielded an inhibition of 7.06%. For O=C(Nc1nccs1)C1CCN(S(=O)(=O)c2ccc(Cl)c(C(F)(F)F)c2)CC1, the inhibition was 73.5% (active). COc1ccccc1OCCCC(=O)Nc1ccc2c(c1)OCCO2 gave an inhibition of -33.3%. In the case of COc1ccccc1CNc1nc(Nc2ccccc2Cl)c2sccc2n1, the inhibition is reported as 61.9% (active). CC(=O)Nc1c2c(nn1-c1cccc(C)c1)CSC2 showed an inhibition of -5.72%. In the case of O=C(Nc1ccc(NC(=O)c2cccs2)cn1)c1ccco1, the inhibition is reported as 57.4% (active). In the case of CC(OC(=O)Cc1ccc(F)cc1)C(=O)N1CCc2ccccc21 (stereo not given), the inhibition is reported as -3.73%. CC(NC(=O)CCC(=O)N1CCN(S(=O)(=O)c2ccc(Cl)cc2)CC1)c1ccccc1 (stereo not given) showed an inhibition of 4.74%. CC(=O)Cn1cnc2c(cnn2-c2ccccc2)c1=O gave an inhibition of 4.23%. In the case of C[C@@H]1C[C@@H]2O[C@H]2/C=C\C=C\C(=O)Cc2c(Cl)c(O)cc(O)c2C(=O)O1, the inhibition is reported as 90.7% (active). For CCOc1ccccc1Oc1cn[nH]c1-c1ccc(OC)cc1O, the inhibition was 33.5%. Cc1cc([N+](=O)[O-])nn1CC(=O)Nc1ccc(Cc2ccncc2)cc1 showed an inhibition of 8.17%. O=C1NC[C@H](CCCCN2C[C@H](Cc3ccccc3)N(Cc3ccccc3)C(=O)C2=O)N(CCc2ccc(O)cc2)C1=O gave an inhibition of -9.13%. Work on COC(=O)c1onc(-c2c(OC)cc(OC)cc2OC)c1C(=O)OC yielded an inhibition of 10.7%. For COCc1c(N)c(C)nc(Cl)c1C#N, the inhibition was 12.4%. With N#Cc1ccc(OCC(=O)Nc2nc(-c3ccccn3)cs2)cc1 the inhibition was -7.26%. CSCCC(NC(=O)C1CCC(C)CC1)C(=O)NCc1ccco1 (stereo not given) showed an inhibition of -2.99%. For COC(=O)c1ccccc1SC1CC(=O)N(c2cccc(C)c2)C1=O (stereo not given), the inhibition was -5.63%. In the case of COCCNC(=O)c1ccccc1-c1nc(-c2ccccc2Cl)no1, the inhibition is reported as -18.8%. With Cc1ccc(S(=O)(=O)Nc2nc3ccccc3nc2N2CCc3ccccc3C2)cc1 the inhibition was 86.8% (active). With O=C(CCC(=O)N1CCN(S(=O)(=O)c2ccc(Cl)cc2)CC1)NCc1cccc(C(F)(F)F)c1 the inhibition was 57.4% (active). With Cc1cc(C)cc(N(CCC#N)C(=O)CN2C(=O)NC3(CCCC3)C2=O)c1 the inhibition was -2.17%. In the case of CCN(CC(=O)Nc1ccccc1C(F)(F)F)C(=O)C1CCN(C(=O)Nc2ccccc2)CC1, the inhibition is reported as 4.09%. For Cc1nc(NC(=O)c2ccc3c(c2)OCCO3)ccc1Br, the inhibition was 30.4%. For COc1ccc(C2=Nc3cc(C)ccc3OC2)cc1, the inhibition was 27.9%. For CC(C)CCNC(=O)c1ccc2c(Cl)c3c(nc2c1)CCC3, the inhibition was 58.4% (active). For c1ccc(-n2ncc3c(N4CCCC4)ncnc32)cc1, the inhibition was 62.5% (active).
